PriA SSB inh – inhibitors of Klebsiella pneumoniae PriA binding to SSB C-terminal tail; AlphaScreen SSBct-PriA binding, biotinylated peptide; inhibition, % at 33 µM; 430,000 tested, 0.6% active; AID 1272365; in the data active means inhibition mostly above about 37%, no sharp cut-off; inactive means mostly below about 20%;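 further: plate controls were negative control peptide for no effect and reference peptide for full effect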
PrPC surface inh – reduces human prion protein on the cell surface. cell surface PrPC, TR-FRET read-out. inhibition, % at 13.8 µM. 370,000 tested, 0.43% active; in the data active means inhibition above about 24%; further: 0% = median of the test wells and 100% = reference compound wells
MazEF act – activators of E. coli MazEF toxin-antitoxin RNase | FAM/BHQ RNA-DNA oligo cleavage fluorescence, 5 h | activation, % at 20 µM | AID 504720 | 350,000 tested, 0.32% active | P0AE70; in the data active means activation above about 50%
Target sequence (P0AE70 whole entry, looked up): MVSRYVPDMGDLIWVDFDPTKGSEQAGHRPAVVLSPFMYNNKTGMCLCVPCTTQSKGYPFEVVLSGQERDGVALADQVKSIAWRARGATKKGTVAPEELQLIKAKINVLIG
PfHsp40 yeast – restores yeast growth despite PfHsp40 toxicity; growth rescue, % at 12.5 µM; 340,000 tested, 0.68% active; S. cerevisiae expressing PfHsp40, growth rescue, ATP luminescence; in the data active means growth rescue above about 28%, passing the limit was not always enough; inconclusive means no clear call, values can overlap the other calls;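 further: yeast W303a lacking pdr1 and pdr3 grown in galactose medium; growth measured after three days at 30 °C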
PrP 5UTR inh – inhibition of PrP 5' UTR reporter expression; inhibition, % (concentration not given with the values); cell-based PrP 5' UTR mRNA reporter, plate reader; 340,000 tested, 0.35% active; in the data active means inhibition above about 52%; further: 0 = median of the neutral control wells
An asterisk follows results filed as active; ? = inconclusive; · = no result given; + = active, no number; ! = not confirmed by another sample. Shown are actives, neighbours in structure and some others; about 1.8% of the full set was active somewhere.

SMILES	PriA SSB inh	PrPC surface inh	MazEF act	PfHsp40 yeast	PrP 5UTR inh
O=C(Nc1ccc2ccccc2c1)c1ccc(NS(=O)(=O)c2ccc(Br)s2)cc1	-5	7	-1	-2	-12
CC(=O)n1c(C=Nc2ccc(Cl)cc2)c(O)c2ccccc21	-5	5	+	0	-45
COCCn1ccc2c(OCC(=O)NCc3ccccc3)cccc2c1=O	0	12	6	0	-7
Cc1ccc(CN2CCCCC(NC(=O)c3cccc(F)c3)C2=O)cc1 (stereo not given)	·	8	·	·	·
N#C/C(=C(/O)COc1ccccc1)c1nnc2n1CCCCC2	-9	4	12	31*	-14
C=CCN(c1ccccc1)S(=O)(=O)c1cccc(C(=O)NNC(=O)c2ccccc2O)c1	6	7	3	92*	-23
CCc1ccc(C(C)NC(=O)c2cc(C)oc2C)cc1 (stereo not given)	-3	1	4	47*	-8
Cc1cccc(C(=O)NC(=S)NNC(=O)Cc2ccccc2)c1	-13	-5	7	229*	-15
Cc1c(Cc2ccccc2Cl)c(NCCN(C)C)n2c(nc3ccccc32)c1C#N	1	·	·	·	·
CCN1/C(=C/c2sc(-c3ccccc3C)c[n+]2C)Sc2ccccc21	·	14	22	312*	-5
CCc1nnc(NC(=O)c2ccc(S(=O)(=O)N(CC)Cc3ccccc3)cc2)o1	-16	9	2	172*	-6
CC1CC=C(c2ccccc2)C(=S)N1 (stereo not given)	6	7	-6	-1	-17
COc1ccccc1C(CNc1ncccc1[N+](=O)[O-])N(C)C (stereo not given)	8	-27	12	0	-4
COC(=O)CSc1cc([N+](=O)[O-])cc2c1c(C1OCCO1)nn2-c1ccccc1	-8	-3	114*	0	2
COc1cccc2sc(Nc3nc(-c4ccc(Cl)s4)cs3)nc12	26	·	·	·	·
Clc1ccc(CSC(Cn2ccnc2)c2ccc(Cl)cc2Cl)cc1 (stereo not given)	12	12	8	147*	-1
CCOc1ccccc1CN1CCC(N2CCC(C(=O)NC3CC3)CC2)CC1	-4	-8	0	30*	-9
O=[N+]([O-])c1cc(-n2cccc2)ccc1N1CCOCC1	47*	-19	-5	0	-23
COc1ccc(NC(=O)CN(C)S(=O)(=O)c2ccccc2)c([N+](=O)[O-])c1	-6	3	263*	0	-25
Cc1ccc(-n2[nH]c(C)c(/C=N/NC(=O)c3ccc(O)cc3O)c2=O)cc1	·	·	-8	76*	-1
CC(C)(O)CCCC(C)(O)c1ccc(C(=O)O)cc1O (stereo not given)	-6	-1	-10	55*	-5
CCc1ccc(CSc2nccn2-c2ccccc2)cc1	63*	2	-8	0	2
O=C(N/N=C/c1cc(Br)ccc1O)c1ccccc1Cl	·	3	-3	466*	13
O=C1C=C(O)c2c(O)cc(O)c(O)c2C1=O	11	0	-71	248*	-1
NS(=O)(=O)c1ccc(NC(=S)NC(=O)c2ccc3c(c2)OCO3)cc1	-5	12	39	1	-53
SMILES	PriA SSB inh	PrPC surface inh	MazEF act	PfHsp40 yeast	PrP 5UTR inh
CCn1cc(C=C2C(=O)c3ccccc3C2=O)c2ccccc21	0	-1	+	0	-26
CCOC(=O)c1cnc(SCC(=O)N2CCc3ccccc32)nc1N	9	7	68*	-1	-13
COc1ccc(-c2noc(C(C)n3nc(C)c([N+](=O)[O-])c3C)n2)cc1OC (stereo not given)	-19	3	4	2	-19
Cc1cccnc1CN1CCN(C(=O)c2cc(COc3ccc4ncccc4c3)on2)CC1	5	24	6	0	-13
CC(=O)Nc1ccc(S(=O)(=O)Nc2cccc3cccnc23)cc1	3	0	-5	-1	-22
Oc1[nH]c2ccccc2c1N=Nc1ccc(F)cc1	-6	3	+	1	-76
Nn1c(SCC(=O)Nc2ccc(OCc3ccccc3)cc2)nnc1-c1cc(-c2ccccc2)n[nH]1	·	8	·	·	·
CCOC(=O)c1cnc(-n2nc(C)cc2C)nc1NCc1ccc2c(c1)OCO2	-4	3	5	18	-25
CCOc1ccccc1CN1CCC(n2nccc2NC(=O)C2CCCC2)CC1	5	-5	7	-1	-14
O=S(=O)(NCCn1ccnc1-c1ncccn1)c1ccc(OC(F)(F)F)cc1	1	·	·	·	·
CCCN1CCCc2cc(CCNS(=O)(=O)c3ccc(OCC)c(C)c3)ccc21	56*	·	·	·	·
Cc1cc(C)nc(-n2nc(C)c(Sc3ccc(F)cc3)c2N)n1	-5	6	4	89*	-98
COc1ccc(CC(=O)NCC#CCN(C)Cc2ccccc2)cc1	-8	·	·	·	·
Cc1ccc(C)n1Cc1ccc(C(=O)O)cc1	-4	·	-8	2	-16
O=c1c2ccccc2sn1-c1ccc(Cl)cc1	·	0	-15	·	·
C=CCNC(=O)C1CC2Cn3c(nc4cc(Cl)c(Cl)cc43)C2N1C (stereo not given)	-9	0	-1	0	-13
CCOC(=O)c1cc2c(=Cc3ccc(N(C)C)cc3)c3ccccc3n2[n+]1C	34	-25	36	284*	0
C=CCn1c(=O)c(C(C)=O)cn(N(C)c2ncc(C(F)(F)F)cc2Cl)c1=O	-13	-6	12	0	-46
Cn1cc(C(=O)OCC(=O)NC2(C#N)CCCC2)c2ccccc21	3	-4	0	66*	-18
O=C(CSc1cccc2cccnc12)N/N=C/c1cccc(O)c1	+	-16	4	0	-1
Cc1nc2ccccc2c(=O)n1-c1cccc(NC(=O)c2cccc(C(F)(F)F)c2)c1	-16	·	·	·	·
O=C1C2CCCN2C(=S)N1c1ccccc1 (stereo not given)	0	3	8	0	-21
Cc1cccc(Nc2nc(-c3cccs3)cs2)n1	6	12	2	11	-119
Cc1ccc(S(=O)(=O)NC23CC4CC(CC(C4)C2)C3)cc1	-16	6	3	107*	12
C(=N\N1CCOCC1)/c1ccsc1	·	2	6	94*	-7
SMILES	PriA SSB inh	PrPC surface inh	MazEF act	PfHsp40 yeast	PrP 5UTR inh
Cc1ccc(C(C)NC(=S)NCc2ccc(F)cc2)c(C)c1 (stereo not given)	-30	3	0	117*	2
O=[N+]([O-])c1ccc(Cl)cc1Nc1ccccc1	56	·	·	·	·
CCCN1CCCc2cc(CCNC(=O)c3cccc(F)c3)ccc21	41*	·	·	·	·
S=c1[nH]ncn2c1cc1oc3ccccc3c12	2	97*	-2	0	-22
COc1cccc2sc(Nc3nnc(-c4ccccc4Cl)o3)nc12	-8	9	-2	3	-108
O=C(c1ccc(S(=O)(=O)N2CCCCCC2)cc1)N1CCC(CN2C(=O)c3cccc4cccc(c34)C2=O)CC1	-5	-6	-20	44*	-15
COc1cc(C2SCC(=O)N2CCN2CCCCC2)ccc1O (stereo not given)	-14	-5	-6	0	-16
Cc1ccc(-n2ccnc2N2CCN(C(=O)c3ccc(C)c(C)c3)CC2)cc1	36*	·	·	·	·
O=C(NCCCN1CCOCC1)c1cccc(NC(=O)c2ccccc2)c1	-3	0	-5	122*	-24
Clc1cc2c(c3ncccc13)OCN(Cc1ccccc1)C2	89*	·	·	·	·
CC(=O)N1CCN(c2ccc(NCc3ccc4c(c3)OCO4)cc2)CC1	28	-11	1	-1	2
COCc1cc(C)nc2sc(C(=O)Nc3ccccc3F)c(N)c12	-14	1	5	-2	-18
